# Assay results taken from paper PMC7862700, “An all-to-all approach to the identification of sequence-specific readers for epigenetic DNA modifications on cytosine”.
# Experiments:
# Test in all cases: DAPPL (digital affinity profiling via proximity ligation, sequencing); 10 mM Tris-HCl pH 7.5, 50 mM NaCl, 1 mM DTT, 4% glycerol, room temperature, 30 min; GST-TFs on glutathione beads, 16-mer random dsDNA library, 0.1% formaldehyde crosslink after washing; high values mean tight binding
# FEV = target: T1, FEV (Homo sapiens, UniProt Q99581 1-238); conditions: protein: recombinant; tags: N-terminal GST; dsDNA, one strand shown
# T1 sequence: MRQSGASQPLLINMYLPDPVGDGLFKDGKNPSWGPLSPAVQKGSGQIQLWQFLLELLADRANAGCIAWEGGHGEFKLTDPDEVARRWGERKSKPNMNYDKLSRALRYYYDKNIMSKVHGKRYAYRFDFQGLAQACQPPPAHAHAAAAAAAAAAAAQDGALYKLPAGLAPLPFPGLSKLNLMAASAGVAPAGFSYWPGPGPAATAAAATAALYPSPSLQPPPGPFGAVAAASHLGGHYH
# Summary of the method: (§1)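 Human transcription factors fused to GST were expressed in yeast, captured on glutathione beads, given DNA barcodes and pooled with a GST-only negative control. Pools were incubated with 200 nmole of a 16-mer random double-stranded DNA library in Tris/NaCl/DTT/glycerol buffer at room temperature for 30 min. They were then washed, crosslinked with 0.1% formaldehyde, proximity-ligated (BsaI/T4 ligase, 1 h, 37 °C), PCR-amplified and sequenced on an Illumina NextSeq500. Binding signal is each 6-mer's read frequency for a factor divided by its frequency for the GST control.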
# ETV5 = ETV5 (Homo sapiens, UniProt P41161 1-510); conditions: protein: recombinant; tags: N-terminal GST; dsDNA, one strand shown
# Sequence of ETV5 (P41161 whole entry): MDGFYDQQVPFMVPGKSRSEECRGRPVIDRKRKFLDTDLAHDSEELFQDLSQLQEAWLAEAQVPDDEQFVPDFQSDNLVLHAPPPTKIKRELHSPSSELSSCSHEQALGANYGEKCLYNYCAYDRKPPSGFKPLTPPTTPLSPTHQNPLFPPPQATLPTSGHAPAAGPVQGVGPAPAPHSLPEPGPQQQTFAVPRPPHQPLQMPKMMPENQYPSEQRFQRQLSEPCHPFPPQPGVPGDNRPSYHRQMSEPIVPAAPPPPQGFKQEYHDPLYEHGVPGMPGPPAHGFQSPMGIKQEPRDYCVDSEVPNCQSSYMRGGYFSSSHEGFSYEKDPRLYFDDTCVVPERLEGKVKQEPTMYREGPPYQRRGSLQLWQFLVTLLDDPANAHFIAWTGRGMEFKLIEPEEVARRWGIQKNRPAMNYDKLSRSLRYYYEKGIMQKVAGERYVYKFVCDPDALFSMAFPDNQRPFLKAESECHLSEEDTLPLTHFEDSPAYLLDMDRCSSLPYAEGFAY
# Summary of the method: as §1
# HSF1 = HSF1 (Homo sapiens, UniProt Q00613 1-529); conditions: protein: recombinant; tags: N-terminal GST; chain copies: 3; dsDNA, one strand shown
# Sequence of HSF1 (Q00613 whole entry): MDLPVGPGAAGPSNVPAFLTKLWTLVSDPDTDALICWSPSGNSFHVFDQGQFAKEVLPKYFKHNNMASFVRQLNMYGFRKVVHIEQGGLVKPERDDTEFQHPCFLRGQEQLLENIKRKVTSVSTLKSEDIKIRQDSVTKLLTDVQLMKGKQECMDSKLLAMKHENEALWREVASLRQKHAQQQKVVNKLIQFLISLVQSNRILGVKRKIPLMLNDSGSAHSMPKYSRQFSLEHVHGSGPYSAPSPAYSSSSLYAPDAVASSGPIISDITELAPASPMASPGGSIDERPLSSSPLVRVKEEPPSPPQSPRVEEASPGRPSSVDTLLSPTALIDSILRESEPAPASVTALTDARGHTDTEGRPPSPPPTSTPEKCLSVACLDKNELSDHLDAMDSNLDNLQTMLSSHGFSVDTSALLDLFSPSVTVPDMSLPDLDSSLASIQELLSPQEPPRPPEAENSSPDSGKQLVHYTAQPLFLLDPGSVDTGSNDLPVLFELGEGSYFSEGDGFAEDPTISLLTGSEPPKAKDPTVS
# Summary of the method: as §1
# SPIC = target: T2, SPIC (Homo sapiens, UniProt Q8N5J4 1-248); conditions: protein: recombinant; tags: N-terminal GST; dsDNA, one strand shown
# T2 sequence: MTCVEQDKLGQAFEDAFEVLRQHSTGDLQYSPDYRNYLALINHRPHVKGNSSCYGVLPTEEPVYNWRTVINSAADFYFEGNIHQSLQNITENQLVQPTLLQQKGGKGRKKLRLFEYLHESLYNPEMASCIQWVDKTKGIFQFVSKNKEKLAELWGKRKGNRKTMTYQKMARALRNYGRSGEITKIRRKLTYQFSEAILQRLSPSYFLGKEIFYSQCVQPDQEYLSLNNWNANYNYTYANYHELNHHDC
# Summary of the method: as §1
# ELF4 = ELF4 (Homo sapiens, UniProt Q99607 1-663); conditions: protein: recombinant; tags: N-terminal GST; dsDNA, one strand shown
# Sequence of ELF4 (Q99607 whole entry): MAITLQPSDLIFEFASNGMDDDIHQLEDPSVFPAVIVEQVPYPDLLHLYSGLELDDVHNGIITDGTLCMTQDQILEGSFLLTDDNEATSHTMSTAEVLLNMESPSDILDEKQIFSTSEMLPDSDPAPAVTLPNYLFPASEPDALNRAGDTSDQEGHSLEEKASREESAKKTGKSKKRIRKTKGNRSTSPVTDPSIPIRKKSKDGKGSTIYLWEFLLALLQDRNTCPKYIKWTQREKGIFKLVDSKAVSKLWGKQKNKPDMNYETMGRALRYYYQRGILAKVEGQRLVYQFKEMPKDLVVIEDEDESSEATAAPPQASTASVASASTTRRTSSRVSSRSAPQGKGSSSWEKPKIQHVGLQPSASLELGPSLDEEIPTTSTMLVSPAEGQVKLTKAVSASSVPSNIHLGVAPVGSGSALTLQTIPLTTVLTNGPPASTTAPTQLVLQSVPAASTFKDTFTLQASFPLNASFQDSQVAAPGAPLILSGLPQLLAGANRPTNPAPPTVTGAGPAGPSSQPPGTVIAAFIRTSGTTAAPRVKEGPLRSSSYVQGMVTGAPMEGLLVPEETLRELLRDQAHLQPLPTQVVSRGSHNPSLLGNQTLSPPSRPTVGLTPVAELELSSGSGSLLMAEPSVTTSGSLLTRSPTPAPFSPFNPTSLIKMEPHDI
# Summary of the method: as §1
# ELK4 = target: T3, ELK4 (Homo sapiens, UniProt P28324-2 1-405); conditions: protein: recombinant; tags: N-terminal GST; dsDNA, one strand shown
# T3 sequence: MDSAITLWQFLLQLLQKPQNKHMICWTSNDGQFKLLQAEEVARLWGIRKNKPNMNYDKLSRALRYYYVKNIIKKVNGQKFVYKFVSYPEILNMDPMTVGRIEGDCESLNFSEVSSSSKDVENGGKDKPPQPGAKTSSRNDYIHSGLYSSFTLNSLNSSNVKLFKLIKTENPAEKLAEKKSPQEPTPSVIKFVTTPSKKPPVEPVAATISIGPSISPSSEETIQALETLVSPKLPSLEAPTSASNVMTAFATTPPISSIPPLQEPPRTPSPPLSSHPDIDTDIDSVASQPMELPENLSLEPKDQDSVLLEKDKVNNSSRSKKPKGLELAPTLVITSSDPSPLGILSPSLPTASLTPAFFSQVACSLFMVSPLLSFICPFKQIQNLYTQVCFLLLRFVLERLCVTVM
# Summary of the method: as §1
# ETV2 = target: T4, ETV2 (Homo sapiens, UniProt O00321 1-342); conditions: protein: recombinant; tags: N-terminal GST; dsDNA, one strand shown
# T4 sequence: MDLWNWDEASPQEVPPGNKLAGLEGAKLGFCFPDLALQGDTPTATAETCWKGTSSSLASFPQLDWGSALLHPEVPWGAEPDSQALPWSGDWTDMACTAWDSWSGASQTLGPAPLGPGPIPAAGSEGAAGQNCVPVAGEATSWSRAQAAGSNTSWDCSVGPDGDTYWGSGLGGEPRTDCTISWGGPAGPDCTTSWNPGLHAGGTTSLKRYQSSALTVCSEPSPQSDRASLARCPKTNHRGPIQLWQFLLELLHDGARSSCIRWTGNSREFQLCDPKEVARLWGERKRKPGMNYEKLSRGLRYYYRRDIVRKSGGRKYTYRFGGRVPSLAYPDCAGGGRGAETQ
# Summary of the method: as §1
# ELF3 = target: T5, ELF3 (Homo sapiens, UniProt P78545 1-371); conditions: protein: recombinant; tags: N-terminal GST; dsDNA, one strand shown
# T5 sequence: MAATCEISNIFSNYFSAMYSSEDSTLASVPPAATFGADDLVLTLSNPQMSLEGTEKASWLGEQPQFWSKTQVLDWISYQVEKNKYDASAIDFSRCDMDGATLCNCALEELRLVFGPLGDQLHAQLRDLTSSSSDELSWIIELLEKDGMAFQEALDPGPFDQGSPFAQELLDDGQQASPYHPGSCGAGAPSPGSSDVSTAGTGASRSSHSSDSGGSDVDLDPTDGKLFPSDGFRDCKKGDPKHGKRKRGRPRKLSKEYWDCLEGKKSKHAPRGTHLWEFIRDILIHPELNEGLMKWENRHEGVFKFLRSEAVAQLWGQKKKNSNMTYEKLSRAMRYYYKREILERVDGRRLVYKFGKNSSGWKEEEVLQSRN
# Summary of the method: as §1
# CRX = CRX (Homo sapiens, UniProt O43186 1-299); conditions: protein: recombinant; tags: N-terminal GST; dsDNA, one strand shown
# Sequence of CRX (O43186 whole entry): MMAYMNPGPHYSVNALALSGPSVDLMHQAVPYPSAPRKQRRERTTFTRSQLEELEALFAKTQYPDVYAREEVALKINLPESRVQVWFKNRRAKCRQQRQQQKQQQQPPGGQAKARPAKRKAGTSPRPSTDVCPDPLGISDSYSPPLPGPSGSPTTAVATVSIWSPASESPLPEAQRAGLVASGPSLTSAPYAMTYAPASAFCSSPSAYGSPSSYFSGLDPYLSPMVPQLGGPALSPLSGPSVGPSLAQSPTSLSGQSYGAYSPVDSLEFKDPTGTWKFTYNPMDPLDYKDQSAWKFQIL
# Summary of the method: as §1
# ETV1 = ETV1 (Homo sapiens, UniProt P50549 1-477); conditions: protein: recombinant; tags: N-terminal GST; dsDNA, one strand shown
# Sequence of ETV1 (P50549 whole entry): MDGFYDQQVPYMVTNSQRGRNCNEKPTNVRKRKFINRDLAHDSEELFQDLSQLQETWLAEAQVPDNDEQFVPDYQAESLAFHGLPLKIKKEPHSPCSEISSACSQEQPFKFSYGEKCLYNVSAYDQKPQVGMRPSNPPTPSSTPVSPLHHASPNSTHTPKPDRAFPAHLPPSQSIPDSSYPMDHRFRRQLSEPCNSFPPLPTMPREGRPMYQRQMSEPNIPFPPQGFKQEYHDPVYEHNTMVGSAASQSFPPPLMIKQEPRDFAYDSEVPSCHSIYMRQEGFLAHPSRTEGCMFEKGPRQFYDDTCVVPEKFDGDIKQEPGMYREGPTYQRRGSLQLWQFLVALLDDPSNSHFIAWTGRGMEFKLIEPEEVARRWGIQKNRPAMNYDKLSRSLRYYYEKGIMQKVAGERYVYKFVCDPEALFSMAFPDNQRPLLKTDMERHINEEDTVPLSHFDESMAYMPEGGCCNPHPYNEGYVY
# Summary of the method: as §1
# ERF = target: T6, ERF (Homo sapiens, UniProt P50548 1-548); conditions: protein: recombinant; tags: N-terminal GST; dsDNA, one strand shown
# T6 sequence: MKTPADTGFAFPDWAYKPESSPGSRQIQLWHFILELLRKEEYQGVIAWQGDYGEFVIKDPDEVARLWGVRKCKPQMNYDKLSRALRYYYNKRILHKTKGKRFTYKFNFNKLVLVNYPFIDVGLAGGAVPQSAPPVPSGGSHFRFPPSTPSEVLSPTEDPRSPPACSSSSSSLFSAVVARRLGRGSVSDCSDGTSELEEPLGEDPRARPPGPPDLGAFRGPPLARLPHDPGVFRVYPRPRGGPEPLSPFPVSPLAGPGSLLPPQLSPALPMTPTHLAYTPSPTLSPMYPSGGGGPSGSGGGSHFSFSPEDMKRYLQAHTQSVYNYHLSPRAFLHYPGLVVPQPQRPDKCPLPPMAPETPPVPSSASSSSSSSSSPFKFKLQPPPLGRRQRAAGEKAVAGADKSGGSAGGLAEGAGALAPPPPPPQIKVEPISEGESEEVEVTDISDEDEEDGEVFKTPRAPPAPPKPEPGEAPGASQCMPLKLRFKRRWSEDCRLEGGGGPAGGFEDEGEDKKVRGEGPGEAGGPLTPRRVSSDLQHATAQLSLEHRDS
# Summary of the method: as §1
# ETV3L = target: T7, ETV3L (Homo sapiens, UniProt Q6ZN32 1-361); conditions: protein: recombinant; tags: N-terminal GST; dsDNA, one strand shown
# T7 sequence: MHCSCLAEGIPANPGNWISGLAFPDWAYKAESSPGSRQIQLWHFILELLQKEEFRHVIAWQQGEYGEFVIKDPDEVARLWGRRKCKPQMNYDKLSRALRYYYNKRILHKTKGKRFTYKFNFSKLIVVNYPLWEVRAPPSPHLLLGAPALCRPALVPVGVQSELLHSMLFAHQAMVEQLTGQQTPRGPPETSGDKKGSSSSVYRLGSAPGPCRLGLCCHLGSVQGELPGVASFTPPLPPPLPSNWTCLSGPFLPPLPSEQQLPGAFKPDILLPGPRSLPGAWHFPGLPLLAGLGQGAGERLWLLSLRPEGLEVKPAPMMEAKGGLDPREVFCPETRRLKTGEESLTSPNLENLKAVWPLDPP
# Summary of the method: as §1
# ETS2 = target: T8, ETS2 (Homo sapiens, UniProt P15036 1-469); conditions: protein: recombinant; tags: N-terminal GST; dsDNA, one strand shown
# T8 sequence: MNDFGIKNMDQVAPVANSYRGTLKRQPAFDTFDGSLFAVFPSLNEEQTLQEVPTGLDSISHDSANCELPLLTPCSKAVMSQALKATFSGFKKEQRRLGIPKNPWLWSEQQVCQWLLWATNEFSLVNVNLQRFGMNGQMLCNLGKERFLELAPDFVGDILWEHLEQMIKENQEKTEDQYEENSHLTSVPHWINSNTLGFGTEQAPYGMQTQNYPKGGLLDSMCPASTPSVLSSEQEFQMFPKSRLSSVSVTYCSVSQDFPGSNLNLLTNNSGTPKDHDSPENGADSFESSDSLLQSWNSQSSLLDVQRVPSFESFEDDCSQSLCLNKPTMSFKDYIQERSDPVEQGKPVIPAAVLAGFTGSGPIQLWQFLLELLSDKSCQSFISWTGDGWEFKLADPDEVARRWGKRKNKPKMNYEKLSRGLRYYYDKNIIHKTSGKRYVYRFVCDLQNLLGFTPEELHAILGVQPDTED
# Summary of the method: as §1
# SPDEF = target: T9, SPDEF (Homo sapiens, UniProt O95238 1-335); conditions: protein: recombinant; tags: N-terminal GST; dsDNA, one strand shown
# T9 sequence: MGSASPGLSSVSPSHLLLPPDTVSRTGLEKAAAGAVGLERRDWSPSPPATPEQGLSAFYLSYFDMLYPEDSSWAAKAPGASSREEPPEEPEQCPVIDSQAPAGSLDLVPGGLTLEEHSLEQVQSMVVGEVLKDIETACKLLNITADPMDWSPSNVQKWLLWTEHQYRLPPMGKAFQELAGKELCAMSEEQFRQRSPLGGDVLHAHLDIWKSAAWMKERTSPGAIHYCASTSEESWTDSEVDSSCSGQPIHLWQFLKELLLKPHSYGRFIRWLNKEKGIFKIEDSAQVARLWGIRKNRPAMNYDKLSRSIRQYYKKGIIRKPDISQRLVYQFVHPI
# Summary of the method: as §1
# ETV7 = target: T10, ETV7 (Homo sapiens, UniProt Q9Y603 1-341); conditions: protein: recombinant; tags: N-terminal GST; dsDNA, one strand shown
# T10 sequence: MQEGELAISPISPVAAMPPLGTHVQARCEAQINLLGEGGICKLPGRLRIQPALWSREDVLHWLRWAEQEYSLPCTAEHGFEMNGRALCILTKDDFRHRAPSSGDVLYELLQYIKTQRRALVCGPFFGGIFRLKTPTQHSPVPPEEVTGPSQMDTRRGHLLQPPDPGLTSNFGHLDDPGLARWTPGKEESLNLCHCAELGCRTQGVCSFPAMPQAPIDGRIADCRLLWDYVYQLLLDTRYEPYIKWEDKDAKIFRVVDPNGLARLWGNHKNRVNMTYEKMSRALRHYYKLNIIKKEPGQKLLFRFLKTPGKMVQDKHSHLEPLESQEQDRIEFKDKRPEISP
# Summary of the method: as §1
# ELF5 = target: T11, ELF5 (Homo sapiens, UniProt Q9UKW6-2 1-255); conditions: protein: recombinant; tags: N-terminal GST; dsDNA, one strand shown
# T11 sequence: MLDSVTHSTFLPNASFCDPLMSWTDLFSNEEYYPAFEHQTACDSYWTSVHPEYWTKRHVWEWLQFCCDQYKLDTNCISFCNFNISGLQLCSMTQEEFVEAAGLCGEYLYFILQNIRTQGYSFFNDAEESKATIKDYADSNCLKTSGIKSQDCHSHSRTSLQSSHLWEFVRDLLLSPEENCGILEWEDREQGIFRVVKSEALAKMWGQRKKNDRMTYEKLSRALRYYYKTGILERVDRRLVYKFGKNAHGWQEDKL
# Summary of the method: as §1
# ETV3 = target: T12, ETV3 (Homo sapiens, UniProt P41162-2 1-143); conditions: protein: recombinant; tags: N-terminal GST; dsDNA, one strand shown
# T12 sequence: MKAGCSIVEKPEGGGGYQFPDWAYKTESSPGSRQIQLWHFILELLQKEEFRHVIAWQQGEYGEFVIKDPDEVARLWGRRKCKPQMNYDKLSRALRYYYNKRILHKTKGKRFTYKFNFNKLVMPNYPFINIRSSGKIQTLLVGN
# Summary of the method: as §1
# ETV6 = ETV6 (Homo sapiens, UniProt P41212 1-452); conditions: protein: recombinant; tags: N-terminal GST; dsDNA, one strand shown
# Sequence of ETV6 (P41212 whole entry): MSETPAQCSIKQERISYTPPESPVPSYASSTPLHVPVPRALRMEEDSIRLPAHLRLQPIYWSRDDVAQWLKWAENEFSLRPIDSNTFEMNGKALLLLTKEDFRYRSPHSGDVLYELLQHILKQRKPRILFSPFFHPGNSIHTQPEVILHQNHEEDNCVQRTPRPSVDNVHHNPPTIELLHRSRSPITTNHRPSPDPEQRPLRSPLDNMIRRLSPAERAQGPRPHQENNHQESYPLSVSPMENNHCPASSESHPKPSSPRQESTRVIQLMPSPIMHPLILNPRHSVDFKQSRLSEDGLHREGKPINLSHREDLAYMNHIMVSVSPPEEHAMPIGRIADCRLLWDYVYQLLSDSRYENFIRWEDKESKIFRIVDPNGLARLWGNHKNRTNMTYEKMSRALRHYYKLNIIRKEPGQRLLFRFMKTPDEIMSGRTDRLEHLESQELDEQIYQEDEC
# Summary of the method: as §1
sequence,measurement,setting,value
GATGAT,binding signal,FEV,"1.18 fold enrichment (6-mer frequency, TF over GST control)"
same,binding signal,ETV5,"1.31 fold enrichment (6-mer frequency, TF over GST control)"
same,binding signal,HSF1,"1.49 fold enrichment (6-mer frequency, TF over GST control)"
same,binding signal,SPIC,"1.23 fold enrichment (6-mer frequency, TF over GST control)"
same,binding signal,ELF4,"1.32 fold enrichment (6-mer frequency, TF over GST control)"
same,binding signal,ELK4,"1.26 fold enrichment (6-mer frequency, TF over GST control)"
same,binding signal,ETV2,"1.33 fold enrichment (6-mer frequency, TF over GST control)"
same,binding signal,ELF3,"1.33 fold enrichment (6-mer frequency, TF over GST control)"
same,binding signal,CRX,"1.68 fold enrichment (6-mer frequency, TF over GST control)"
same,binding signal,ETV1,"1.27 fold enrichment (6-mer frequency, TF over GST control)"
same,binding signal,ERF,"1.5 fold enrichment (6-mer frequency, TF over GST control)"
same,binding signal,ETV3L,"1.31 fold enrichment (6-mer frequency, TF over GST control)"
same,binding signal,ETS2,"1.23 fold enrichment (6-mer frequency, TF over GST control)"
same,binding signal,SPDEF,"1.32 fold enrichment (6-mer frequency, TF over GST control)"
same,binding signal,ETV7,"1.36 fold enrichment (6-mer frequency, TF over GST control)"
same,binding signal,ELF5,"1.24 fold enrichment (6-mer frequency, TF over GST control)"
same,binding signal,ETV3,"1.39 fold enrichment (6-mer frequency, TF over GST control)"
same,binding signal,ETV6,"1.3 fold enrichment (6-mer frequency, TF over GST control)"
